Experimental findings from PubChem BioAssay AID485317 (Broad Institute, 2010) are described below.

Hit rate of the full screen: of about 290,000 compounds, about 11,000 (3.8%) were called active. This is one part of a sample in which actives are shown more often than they occur. A number with no mark means an inactive call.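 How the source made its calls: active means mean replicate inhibition above about 79%, with every replicate also reaching it (limit read from the data); inconclusive means only one of the two criteria met; inactive means mean below limit and not every replicate reaching it.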

In this assay the target is FAD-linked sulfhydryl oxidase ALR (Homo sapiens) (UniProt P55789). As to the kind of experiment: inhibitors of human ALR sulfhydryl oxidase, primary screen, biochemical, H2O2 detection, HRP-luminol luminescence, single point (AID 485317). Particulars: purified ALR, DTT oxidation, stronger effect = higher value, concentration not given here.
Sequence of FAD-linked sulfhydryl oxidase ALR (Homo sapiens) (P55789 whole entry, looked up): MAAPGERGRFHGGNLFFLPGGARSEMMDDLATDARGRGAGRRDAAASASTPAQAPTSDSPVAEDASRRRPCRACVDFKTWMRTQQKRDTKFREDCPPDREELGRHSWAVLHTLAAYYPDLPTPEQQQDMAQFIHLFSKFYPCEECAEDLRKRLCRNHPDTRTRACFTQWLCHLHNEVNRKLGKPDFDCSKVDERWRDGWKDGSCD
Broadly, the inhibition is the relative decrease from the control value, in per cent. In the case of `C/C(=N\Nc1nc2ccccc2[nH]1)c1cccs1`, the inhibition is 99% (active).

As to `COc1ccccc1C(=O)COC(=O)CSCC(=O)Nc1cc(C)on1`, the inhibition is 1.76%. Next, `CC(C)(C)OC(=O)C[C@@H]1C/C=C\C[C@H](CC(=O)N[C@@H](CO)Cc2ccccc2)C(=O)N[C@H](Cc2ccccc2)COC1=O`: -0.505%. Next, `Cc1ccc(C(=O)OCC(=O)NCc2cc(C)c(O)c(C)c2)cc1S(=O)(=O)N1CCCCC1`: 14.9%; `COc1ccccc1-n1c(SCC(=O)Nc2cccc(C(=O)O)c2)nnc1-c1ccccc1O`: 3.17%; `O=C(Nc1cccc(F)c1)NC1CCCCCCC1`: 43.5%. Turning to `CC1CC(=O)Nc2ccccc2N1S(=O)(=O)c1cccs1` (configuration not stated), the inhibition was -4.3%. On to `Cc1ccccc1OCC(=O)NNC(=O)c1ccc(-n2cncn2)c([N+](=O)[O-])c1`, for which the inhibition was -24.1%. As to `COc1cc(OC)cc(-c2cc3ccc(F)cc3cn2)c1`, the inhibition is 0.168%. Regarding `C[C@@H]1CN([C@H](C)CO)C(=O)c2cc(NC(=O)NC3CCCCC3)ccc2O[C@H]1CN(C)S(C)(=O)=O`, the inhibition was 0.076%. For `COc1ccc(/C=N/NC(=O)c2cc(-c3cccc(C)c3)nc3ccccc23)cc1O`, the inhibition was 12.4%. Next, `CC(OC(=O)CNC(=O)c1ccco1)C(=O)Nc1ccc(Cl)cn1` (configuration not stated): -1.13%; `Cc1cc2nnc(SCC(=O)N3CCN(c4ccccc4)CC3)n2c(N)n1`: 98% (active); `Cc1nn(CC(=O)Nc2nc3ccccc3s2)c(C)c1[N+](=O)[O-]`: -2.85%. Turning to `CCCCCCCNC(=O)C1(CC2CC(c3cccc(Br)c3)=NO2)CCN(C(=O)c2cc(OCC)c(OCC)c(OCC)c2)CC1` (configuration not stated), the inhibition was -9.32%. Consider `COc1ccc(NCc2nnc(SCc3ccccc3)n2-c2ccc(OC)cc2)cc1`, for which the inhibition is 91.9% (active). The same measure for `CCN1CCN(c2ccc(S(=O)(=O)N3CCCCC3)cc2NC(=O)c2cccc(NC(C)=O)c2)CC1`: -18.1%; for `Cc1ccc(CCC(=O)Nc2ncc(Cc3cc(Cl)ccc3Cl)s2)o1`: 53.6%; for `Cc1cc(C)c2c(=O)[nH]c(SCC(=O)Nc3ccc(Br)cc3)nc2n1`: -7.51%. Turning to `CCC(=O)Nc1ccc(C(=O)CSc2nnc(CNc3ccc(Cl)cc3)o2)cc1OC`, the inhibition was 0.831%. Next, `CCOC(=O)c1sc2nc(C)[nH]c(=O)c2c1C`: -7.28%. In the case of `CCc1ccc(NC(=O)CSc2nc3ccccc3c(=O)n2CCN2CCOCC2)cc1`, the inhibition is 98.6% (active). The same measure for `C[C@@H]1CN([C@@H](C)CO)C(=O)c2cc(NC(=O)C3CC3)ccc2O[C@H]1CN(C)C`: 1.71%; for `CC(C)(C)OC(=O)Nc1ccc([C@@H](NC(=O)OC(C)(C)C)C(=O)OC(C)(C)C)cc1`: 2.09%. Regarding `O=C1CCCCN1CCCC(=O)N1CCCC(Nc2ccc(F)cc2)C1` (configuration not stated), the inhibition was 17.9%. The same measure for `Cc1ccc(SC(CC(=O)c2ccc(C(C)(C)C)cc2)C(=O)O)cc1` (configuration not stated): 97.7% (active); for `Cc1ccc(-c2cc(C(=O)N/N=C/C=C/c3ccccc3)n[nH]2)o1`: -7.61%. Regarding `OCc1ccc(-c2ccccc2)c(-c2ccccc2)c1`, the inhibition was -3.81%. For `CC(=O)C12CC(C)=C(C)CC1CC1C3CCC4=CC(=O)CCC4(C)C3CCC12C` (configuration not stated), the inhibition was -1.17%. Next, `CC(CNC(=O)Cn1cnc2c(OCc3ccccc3)ncnc21)c1ccccc1` (configuration not stated): -1.23%; `COc1cc(Cl)c(C)cc1NC(=O)CSc1nnc(-c2cccnc2)n1Cc1ccco1`: 20.1%; `CCn1c(CNc2ccc(OC)cc2)nnc1SCC(=O)c1ccc(OC)cc1`: 98.6% (active). Next, `Cc1noc(C)c1NC(=O)Nc1cccc2c1O[C@H](CN(C)C(=O)Nc1ccccc1)[C@@H](C)CN([C@H](C)CO)C2=O`: 1.38%; `COc1ccc(C(=O)NCc2ccc(C)cc2)cc1S(=O)(=O)N1CCCC1`: -2.12%; `COc1cc(/C=N/Nc2nc3ccccc3s2)ccc1O`: 46.3%.

As to `CCN(CC(=O)Nc1c(F)cccc1F)C(=O)C1CCC1`, the inhibition is -1.96%. Take `CC1=CC(C)(C)Nc2ccc(OC(=O)CN3C(=O)C4CCCCC4C3=O)cc21` (configuration not stated): the inhibition was 85.4% (active).

`Cn1c(-c2sccc2OCc2cccc(C(F)(F)F)c2)n[nH]c1=S`: the inhibition was 1.68%. The same measure for `Cn1c2ccccc2c(=O)c2c(=O)n(Cc3ccco3)c(COc3ccccc3)nc21`: 96.8% (active). The same measure for `CCOc1ccc(S(=O)(=O)Nc2cccc(C(=O)NCC3(N4CCCCC4)CCCCC3)c2)cc1`: -4.42%; for `Cc1cccc(NC(=O)CSc2nc3c(c(=O)[nH]2)CCCC3)c1C`: -5.33%; for `Cc1cc(=O)[nH]c(SCC(=O)Nc2ccc(Br)cc2)n1`: -7.33%.

As to `CCCc1cc(-c2n[nH]c(=S)n2Cc2ccccc2)cs1`, the inhibition was 49.7%. Next, `CC(OC(=O)c1c(F)cccc1F)C(=O)NCCC1=CCCCC1` (configuration not stated): -6.45%; `O=S(=O)(Nc1ccc2nc(-c3ccco3)[nH]c2c1)c1ccccc1`: 88.8% (active); `O=C(NCc1ccccc1)c1ccc(CNc2c(N3CCCC3)c(=O)c2=O)cc1`: -1.76%. As to `COc1cc(C=NNC(=O)c2cccnc2)ccc1OC(=O)c1ccccc1F`, the inhibition was 20.1%. `CCN(CC)S(=O)(=O)c1ccc(N2CCCC2)c(NC(=O)c2ccc([N+](=O)[O-])o2)c1`: the inhibition is -36.7%. `CCC(C)N1C(=S)SC(C)(C)C1N(O)C(=O)NC1CCCCC1` (configuration not stated): the inhibition is -8.63%. As to `CCCCCC(=O)N1CCN(S(=O)(=O)c2ccc3c(c2)OCCCO3)CC1`, the inhibition was 1.7%.

As to `Cn1cccc1C(=O)OCC(=O)c1ccc(Br)s1`, the inhibition is 0.737%. The same measure for `O=C(COc1coc(CN2CCN(c3ccccc3F)CC2)cc1=O)N1CCc2ccccc21`: -0.38%; for `O=C(NNC(=O)c1ccco1)Nc1ccccc1`: 39.9%. For the compound `CCN1C(=O)[C@H]2[C@@H](c3ccc(-c4ccc(OC)cc4)cc3)N[C@@](Cc3ccccc3)(C(=O)OC)[C@H]2C1=O`, the inhibition was 3.62%.

Regarding `CCCCNC(=S)NNC(=O)c1cc(C)on1`, the inhibition was 55.3%. The same measure for `CCOC(=O)N1CCN(C(=S)Nc2ccc(C)cc2C)CC1`: -22.4%; for `COc1ccc(-c2onc3ccc(C(C)=O)cc23)cc1`: -6.5%; for `CCCCN(CC)CCCNC(=O)CS(=O)(=O)Cc1nc(-c2cccc(OC)c2)oc1C`: 98.8% (active). Next, `CC(C)c1ccc(NC(=O)C2CCCN(S(=O)(=O)c3cccnc3)C2)cc1` (configuration not stated): 1.01%; `O=C(C1CCN(Cc2ccc(Cl)cc2)CC1)N1CCN(Cc2ccc3c(c2)OCO3)CC1`: -2.64%; `COC(=O)C1CCN(C(=O)COC(=O)c2cc(S(=O)(=O)N3CCOCC3)ccc2C)CC1`: -15.3%. The same measure for `Cc1ccc(S(=O)(=O)NCCC(=O)OCC(=O)N(C)c2ccccc2)cc1`: -0.745%; for `CN(C)C(=O)c1ccc(NC(=O)COC(=O)c2cc3c(s2)CCCCC3)cc1`: -2.4%. Take `COc1ccc(NC(=O)CSc2ccc(-c3ccco3)nn2)c(OC)c1`: the inhibition was 0.2%. The same measure for `O=C1NC[C@@H](c2ccccc2)OC(=O)[C@H](Cc2ccc(F)cc2)CC/C=C/C[C@H]1CC(=O)N(CCO)Cc1ccccc1`: -7.53%; for `CC(Sc1cccc[n+]1[O-])C(=O)Nc1cccc(S(=O)(=O)N2CCOCC2)c1` (configuration not stated): 96.9% (active); for `O=C1C=C(c2cccc(Br)c2)C[C@@H](c2ccc(F)cc2)C1`: -0.0525%. Regarding `COC(=O)c1ccc(COc2ccc(/C=N/NC(=O)C(=O)Nc3ccc(OC)cc3)cc2OC)o1`, the inhibition is -5.05%. Next, `CC(C)Cn1c(CCC(=O)O)ccc1-c1cccs1`: 98.9% (active). Take `Cc1cc(Cl)ccc1NNC(=O)c1snnc1C`: the inhibition is 98.9% (active). For `COc1cccc(C(=O)CC(=O)C(=O)Nc2ccc([N+](=O)[O-])cc2C)c1`, the inhibition was 7.39%. For the compound `O=C(c1cc(-c2ccc(O)cc2)on1)N1CCOCC1`, the inhibition was 99% (active). Turning to `C=CC[C@@H](CC(=O)N[C@@H](CO)Cc1ccccc1)C(=O)N[C@H](COC(=O)[C@H](CC=C)CC(=O)OC(C)(C)C)Cc1ccccc1`, the inhibition was 0.393%. Next, `CC(C(=O)N(C)CC(=O)Nc1ccccc1C(F)(F)F)N1C(=O)c2ccccc2C1=O` (configuration not stated): -4.96%. Next, `CC1(C)CC(=O)C=C(c2ccc(Cl)c(C(F)(F)F)c2)C1`: 3.75%.

On to `COc1ccc(CCNC(=O)CN2C(=O)COc3ccc(S(=O)(=O)N4CCCC4)cc32)cc1OC`, for which the inhibition is -1.92%. The same measure for `COc1ccc(-c2csc(Cc3nc(O)cs3)n2)cc1`: 86.8% (active); for `COc1cccc(-c2nc(CS(=O)(=O)CC(=O)NCCc3ccc(OC)c(OC)c3)c(C)o2)c1`: 46.6%; for `C/C(N)=C(/C#N)C(=O)COC(=O)CNS(=O)(=O)c1ccc(C)cc1`: -12.8%. The same measure for `COc1ccc(C(=O)NNc2cc(C)nc(NNC(=O)c3ccc(OC)cc3)n2)cc1`: 12.7%; for `CC(C)=C1SC(N2CCN(c3cccc(C)c3)CC2)=NC1=O`: 4.81%. As for `COC(=O)CNS(=O)(=O)c1ccc(OC)cc1`, the inhibition was -8.89%. Next, `COc1ccc(C(=O)OCC(=O)NCCCc2ccccc2)cc1OC`: 1.14%; `COC(=O)C(CC(=O)Nc1cc(C)ccc1C)Nc1ccccc1OC` (configuration not stated): 98.4% (active).

With `Cc1ccc(Cc2nnc(SCC(=O)Nc3ccc(C)cc3C)[nH]c2=O)cc1`, the inhibition is -13.1%. Next, `COc1cc(/C=C(\C#N)c2nc3ccccc3[nH]2)ccc1O`: 99% (active); `Cc1[nH]c2ccccc2c1/C=N/NC(=O)CNC(=O)c1ccc2c(c1)OCO2`: -4.62%.

`Cc1cc(C)c(S(=O)(=O)N2CCCC2CNC(=O)c2ccc3c(c2)OCO3)c(C)c1` (configuration not stated): the inhibition was 0.666%. The same measure for `COc1ccc(C2=Nn3c(nnc3-c3ccccc3OC)SC2)cc1OC1CCCC1`: 0.67%; for `O=C(O)c1ccccc1CSc1nc2ccccc2s1`: 98.5% (active); for `Cc1cc(NC(=O)CSc2nc3ccccc3n2CC(C)C)no1`: -5.8%. Next, `CSC1=NCCN1C(=O)Cc1cccc2ccccc12`: -43.6%.
